# Inconclusive results are not listed. Entries that show only a call come without a potency. Active and inactive are the calls of the source. Calls follow the shape of the dose curve; as a rule, active = well fitted inhibition curve with a large enough effect; inconclusive = small, poorly fitted or top-dose-only effect; inactive = flat fitted curve, though single readings scatter.
# Key:
# Experiment in all cases: qHTS profiling for inhibitors of Plasmodium falciparum proliferation (AID 504749); also: nearly all actives have a fitted effect of over 60% in size
# Settings in all cases: P. falciparum in erythrocytes, SYBR Green DNA, 72 h; series mostly up to 28.7 µM
# CP325 = system: CP325
# How it was run: (§1)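 P. falciparum-infected erythrocytes (0.3% parasitemia, 2.5% hematocrit) incubated with compound 72 h at 37 C, 5% CO2. Parasite DNA detected by SYBR Green after lysis, overnight at room temperature; normalised to 0.29 uM artemisinin and DMSO.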
# CP329 = system: CP329
# How it was run: as §1
# CP335 = system: CP335
# How it was run: as §1
# DIV14 = system: DIV14
# How it was run: as §1
# DIV17 = system: DIV17
# How it was run: as §1
# DIV30 = system: DIV30
# How it was run: as §1
# Dd2 = system: Dd2
# How it was run: as §1
# ECU = system: ECU
# How it was run: as §1
# GB4 = system: GB4
# How it was run: as §1
# ICS = system: ICS
# How it was run: as §1
# P93_24 = system: P93_24
# How it was run: as §1
# P94_40 = system: P94_40
# How it was run: as §1
# CP305 = system: CP305
# How it was run: as §1
# CP315 = system: CP315
# How it was run: as §1
# DFO2036 = system: DFO2036
# How it was run: as §1
# FAB9 = system: FAB9
# How it was run: as §1
# HB3 = system: HB3
# How it was run: as §1
# JCK = system: JCK
# How it was run: as §1
# N140 = system: N140
# How it was run: as §1
# Potency is read from the fitted curve at half-maximal effect.
SMILES,Potency (CP325),Potency (CP329),Potency (CP335),Potency (DIV14),Potency (DIV17),Potency (DIV30),Potency (Dd2),Potency (ECU),Potency (GB4),Potency (ICS),Potency (P93_24),Potency (P94_40),Potency (CP305),Potency (CP315),Potency (DFO2036),Potency (FAB9),Potency (HB3),Potency (JCK),Potency (N140)
CC(=O)c1ccc2c(c1)N(CCCN1CCN(CCO)CC1)c1ccccc1S2,16.9 µM (active),15.1 µM (active),12 µM (active),7.57 µM (active),12 µM (active),16.9 µM (active),12.6 µM (active),12.6 µM (active),8.49 µM (active),7.94 µM (active),8.91 µM (active),10 µM (active),,,,,,,
C/C(=C\C(=O)OCCCCCCCCC(=O)O)C[C@@H]1OC[C@H](C[C@@H]2O[C@H]2[C@@H](C)[C@H](C)O)[C@@H](O)[C@H]1O,,,0.151 µM (active),,,,0.178 µM (active),,,,,0.141 µM (active),,,,,,,
CC(C)NCC(O)COc1ccccc1-n1cccc1 (centres undefined),inactive,inactive,inactive,,inactive,inactive,,inactive,,,inactive,inactive,inactive,inactive,inactive,inactive,inactive,inactive,inactive
COc1ccc(/C=C/C(=O)OCCC(C)C)cc1,inactive,inactive,inactive,inactive,inactive,inactive,inactive,inactive,inactive,inactive,inactive,inactive,inactive,inactive,inactive,inactive,inactive,inactive,
CCCCC/C=C\C/C=C\C/C=C\CCCCC(=O)O,inactive,inactive,inactive,inactive,inactive,inactive,inactive,inactive,,,inactive,inactive,inactive,inactive,inactive,inactive,inactive,inactive,inactive
CCOC(=O)c1c[nH]c2cc(OCC(C)C)c(OCC(C)C)cc2c1=O,0.0601 µM (active),,0.0675 µM (active),0.151 µM (active),0.338 µM (active),,0.141 µM (active),0.0891 µM (active),0.0601 µM (active),0.0794 µM (active),0.141 µM (active),0.126 µM (active),0.0675 µM (active),,0.1 µM (active),0.1 µM (active),0.178 µM (active),0.282 µM (active),0.141 µM (active)
CC[C@H]1OC(=O)[C@H](C)[C@@H](O[C@H]2C[C@@](C)(OC)[C@@H](O)[C@H](C)O2)C(C)[C@@H](O[C@@H]2O[C@H](C)C[C@H](N(C)C)[C@@H]2O)[C@](C)(OC)C[C@@H](C)C(=O)[C@H](C)[C@@H](O)[C@]1(C)O (some centres undefined),,,6.75 µM (active),inactive,inactive,inactive,,inactive,,10 µM (active),inactive,inactive,inactive,inactive,inactive,,,inactive,inactive
NC(N)=NCC1COc2ccccc2O1 (centres undefined),,,,inactive,,inactive,,inactive,,,,inactive,,inactive,,inactive,,inactive,inactive
CC(=O)[O][Al][O]C(C)=O,,,inactive,,,inactive,inactive,inactive,,inactive,inactive,inactive,,inactive,inactive,inactive,inactive,inactive,inactive
CCOC(=O)Cc1ccc(-c2ccccc2)cc1,inactive,inactive,,inactive,inactive,,inactive,inactive,inactive,inactive,inactive,inactive,inactive,inactive,,inactive,inactive,inactive,0.224 µM (active)
CS(=O)(=O)c1ccc([C@@H](O)[C@@H](COC(=O)CN)NC(=O)C(Cl)Cl)cc1,,,,inactive,inactive,inactive,6.31 µM (active),inactive,,,,,,,,inactive,inactive,inactive,inactive
O=c1n(CC2CO2)c(=O)n(CC2CO2)c(=O)n1CC1CO1 (centres undefined),inactive,inactive,,,,inactive,,inactive,,,,,,inactive,,inactive,inactive,inactive,inactive
